Screening results from PubChem.
LASV entry inh = inhibitors of Lassa virus binding or cell entry; Lassa virus pseudotype entry inhibition, cell reporter; Potency, µM (series often up to 37.9 µM), without a hit: at the top dose activity change, negative = inhibition, hits mostly inhibitors; 1.2% of 300,000 active; calls by dose curve; tested in HEK293 cells; further: nearly all actives have a fitted effect of over 50% in size
Marburg entry inh = blocks Marburg virus binding to or entry into cells | Potency, µM (highest dose often 37.8 µM), without a hit: top-dose activity change, negative = inhibition, hits mostly inhibitors | Marburg virus pseudotyped entry inhibition, cell reporter | 1.8% of 300,000 active; calls by dose curve; tested in HEK293 cells
AmpC inh detg = AmpC beta-lactamase inhibition with detergent present; P00811; AmpC hydrolysis of nitrocefin, absorbance 480 nm, 0.01% Triton; Potency, µM (titrated, usually from 114 µM), for inactives: at the top dose activity change, negative = inhibition, usual class: inhibitors; 0.041% of 370,000 active; AID 485294;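 further: 0% = no-compound wells and -100% = no-enzyme wells; nearly all actives have a fitted effect of over 25% in size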
Target sequence (P00811 whole entry, looked up): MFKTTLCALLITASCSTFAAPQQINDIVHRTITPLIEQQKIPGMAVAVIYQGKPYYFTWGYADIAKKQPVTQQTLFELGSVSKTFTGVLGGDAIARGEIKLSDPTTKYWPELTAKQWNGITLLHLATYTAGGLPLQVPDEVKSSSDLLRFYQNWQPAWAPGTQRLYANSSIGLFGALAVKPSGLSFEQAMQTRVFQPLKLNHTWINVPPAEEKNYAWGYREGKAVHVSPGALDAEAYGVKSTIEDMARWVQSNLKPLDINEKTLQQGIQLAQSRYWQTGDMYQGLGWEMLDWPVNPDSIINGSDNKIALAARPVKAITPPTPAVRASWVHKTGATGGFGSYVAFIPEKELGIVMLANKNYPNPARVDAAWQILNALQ
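AmpC (5.3 nM in the dispensed reagent) in 20 mM phosphate pH 7.0 with 0.01% (detergent screen) or 0.0001% Triton X-100 was preincubated with compounds for 15 min at room temperature. Nitrocefin was then added from an 800 uM solution, and hydrolysis was followed at 480 nm.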
AmpC no deterg = blocks E. coli AmpC beta-lactamase in detergent-free assay. P00811. AmpC nitrocefin hydrolysis, absorbance 480 nm, 0.0001% Triton. Potency, µM (series often up to 57.1 µM), for the others: at the top dose activity change, negative = inhibition, usual class: inhibitors. 0.52% of 330,000 active. AID 485341;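 further: plate controls were no compound for no effect and no enzyme for full effect; nearly all actives have a fitted effect of over 20% in size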
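AmpC (5.3 nM in the dispensed reagent) in 20 mM phosphate pH 7.0 with 0.01% (detergent screen) or 0.0001% Triton X-100 was preincubated with compounds for 15 min at room temperature. Nitrocefin was then added from an 800 uM solution, and hydrolysis was followed at 480 nm.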
AMA1-RON2 inh = disrupts binding of P. falciparum AMA1 to RON2; Potency, µM (doses to about 58.2 µM), without a hit: top-dose activity change, negative = inhibition, most hits filed as inhibitors; AlphaScreen AMA1-biotinylated RON2 peptide binding; 0.2% of 360,000 active; AID 720542;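 further: 0% = vehicle wells and -100% = peptide control; nearly all actives have a fitted effect of over 45% in size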
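AMA1 (3D7) with his tag at 25 nM final met compounds first, then biotinylated RON2 peptide at 25 nM; detection used donor plus acceptor beads, 10 µg/mL apiece, read by AlphaScreen after 30 min at room temperature.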
Active calls of the source: *; [ ] = dose if it differs, or a comment. Rows were chosen to be rich in hits. Some 2.3% of all compounds tested hit in one or more screens of this group. Unless noted, the call rests on the fitted dose curve; in most records, active means well fitted curve in the direction sought with a large enough effect; inconclusive means small, poorly fitted or top-dose-only effect, or another doubt; inactive means no such curve, though single readings can be large; an effect the other way counts as inactive or inconclusive. Unless noted, on the % scale 0 is the no-effect control and ±100 the full control effect; potency means the concentration at half of the fitted maximal effect.

How did Cn1c(-c2ccccc2)cnc1SCC(=O)N1CCCCC1 do in these assays?
LASV entry inh: 3.5µM*; Marburg entry inh: inconclusive; AmpC inh detg: -6%; AmpC no deterg: -7%; AMA1-RON2 inh: -3%

How did COCCCNC(=O)c1ccc(Cn2c(=O)c3ccccc3n(CC(N)=O)c2=O)cc1 do in these assays?
LASV entry inh: inconclusive; Marburg entry inh: 7%[46.1 µM]; AmpC inh detg: 1%

What do the screens show for `C=C(C)COc1ccc(-c2[nH]ncc2-c2ccccc2)c(O)c1`?
LASV entry inh: 8.9µM*; Marburg entry inh: inconclusive; AmpC inh detg: -6%; AmpC no deterg: -33%; AMA1-RON2 inh: -1%

Results for CN(C)c1ccc(-c2nc3ccccn3c2/N=C/c2ccc(Br)cc2)cc1 ?
LASV entry inh: 7.1µM*; Marburg entry inh: inconclusive; AmpC inh detg: -1%; AmpC no deterg: 0%; AMA1-RON2 inh: inconclusive

What do the screens show for `Cc1ccccc1NC(=O)c1cccc(C(=O)Nc2ccccc2C)n1`?
LASV entry inh: 3%[46.1 µM]; Marburg entry inh: -10%[46.1 µM]; AmpC inh detg: 6%; AmpC no deterg: -2%; AMA1-RON2 inh: 11%

What do the screens show for `COc1cc(CNC2CCCCCCC2)cc(Br)c1OCC#N`?
LASV entry inh: -17%; Marburg entry inh: 12µM*; AmpC inh detg: -3%; AmpC no deterg: -15%; AMA1-RON2 inh: -9%

What do the screens show for `Cc1ccc2c(c1)C1CN(C)CCC1N2C(=O)CCCN1C(=O)c2cccc3cccc(c23)C1=O` (configuration not stated)?
LASV entry inh: 7%; Marburg entry inh: 7.9µM*; AmpC inh detg: 5%; AmpC no deterg: 92%; AMA1-RON2 inh: 7%

How did CC(=O)Oc1ccc(N(C(C)=O)S(=O)(=O)c2cccs2)c2ccccc12 do in these assays?
LASV entry inh: 14%[14.3 µM]; Marburg entry inh: 12µM*; AmpC inh detg: 2%; AmpC no deterg: -9%; AMA1-RON2 inh: -24%

How did COCC1=NC2C(=O)N(C)C(=O)N(CC(C)C)C2=N1 (configuration not stated) do in these assays?
Marburg entry inh: 13%

What do the screens show for `CCOc1ccc(CSC2=NCCN2)cc1Cl`?
LASV entry inh: inconclusive; Marburg entry inh: 15µM*; AmpC inh detg: -2%; AmpC no deterg: -11%; AMA1-RON2 inh: 53%

How did COc1cccc(C(=O)Nc2sc3c(c2C(=O)O)CCCC3)c1 do in these assays?
LASV entry inh: 10µM*; Marburg entry inh: 11µM*; AmpC inh detg: -4%; AmpC no deterg: -28%; AMA1-RON2 inh: 0%

How did CC(C)=CCN1C(=O)[C@]2(O[C@H](C)CC3=CCCC32)c2c(Br)cccc21 (some centres not stated) do in these assays?
Marburg entry inh: 3%[14.2 µM]

How did COc1ccc(OC)c(Nc2nc(NCc3ccco3)c3ccccc3n2)c1 do in these assays?
LASV entry inh: -9%[46.1 µM]; Marburg entry inh: 13µM*; AmpC inh detg: -7%; AmpC no deterg: -32%; AMA1-RON2 inh: inconclusive

What do the screens show for `CCOc1ccc(C(=O)Nc2ccc3oc(-c4cccc5ccccc45)nc3c2)cc1`?
LASV entry inh: 1%[46.1 µM]; AmpC inh detg: 1%

Results for O=C(Cc1ccccc1)Nc1c(C(=O)Nc2ccccc2F)oc2ccccc12 ?
LASV entry inh: 12%[46.1 µM]; Marburg entry inh: 3%[46.1 µM]; AmpC inh detg: 11%

What do the screens show for `COC(=O)C1=C(C)N(CCC(C)O[Si](C)(C)C(C)(C)C)C(=O)N(C(C)=O)C1c1ccccc1` (configuration not stated)?
Marburg entry inh: 7%[14.2 µM]

What do the screens show for `Cc1ccc2cc3c(N)c(C(=O)N4CCOCC4)sc3nc2c1`?
LASV entry inh: -22%; Marburg entry inh: -20%; AmpC inh detg: inconclusive; AmpC no deterg: -2%; AMA1-RON2 inh: 36%

What do the screens show for `CN(C(=O)c1ccc2c(c1)N(Cc1cccc(Cl)c1)C(=O)c1ccccc1S2(=O)=O)C1CCCCC1`?
LASV entry inh: 10µM*; AmpC inh detg: 8%

What do the screens show for `Cc1[nH]c2ccccc2c1/C=N/Nc1ccccc1[N+](=O)[O-]`?
LASV entry inh: inconclusive; Marburg entry inh: 27%; AmpC inh detg: -10%; AmpC no deterg: -32%; AMA1-RON2 inh: 32µM*

What do the screens show for `COC(=O)N/N=C/c1cc(N=Nc2ccccc2Cl)ccc1O`?
AmpC inh detg: -1%; AmpC no deterg: -12%; AMA1-RON2 inh: 27%

Results for CC(C)CN(C(=O)COC(=O)c1ccccc1SCC(=O)N1CCCC1)C1CCS(=O)(=O)C1 (configuration not stated) ?
LASV entry inh: 1%; Marburg entry inh: inconclusive; AMA1-RON2 inh: 10µM*

How did Cc1cccc(N(C)S(=O)(=O)c2nnc(NC(=O)C(C)Oc3ccccc3)s2)c1 (configuration not stated) do in these assays?
LASV entry inh: inconclusive; AmpC inh detg: 1%

What do the screens show for `COc1cccc(CN(C)C(=O)c2cccc(S(=O)(=O)N3CCN(c4ccc(F)cc4)CC3)c2)c1OC`?
LASV entry inh: inconclusive; Marburg entry inh: 2µM*; AmpC inh detg: -15%; AmpC no deterg: 93%; AMA1-RON2 inh: -29%

How did CCOC(=O)/C=c1\s/c(=C(/C#N)C(=O)OCC)n(-c2ccccc2)c1=O do in these assays?
Marburg entry inh: -6%[46.1 µM]

How did Cc1cc(-c2ccc(S(=O)(=O)Nc3cc(Cl)ccc3C)s2)on1 do in these assays?
LASV entry inh: -10%[46.1 µM]; AmpC inh detg: 3%

How did O=C(Nc1nc2ccccc2[nH]1)c1ccccc1 do in these assays?
LASV entry inh: inconclusive; Marburg entry inh: inconclusive; AmpC inh detg: 2%; AmpC no deterg: -16%; AMA1-RON2 inh: -4%

How did Cc1cccc(NC(=O)CCCCCN2C(=O)c3ccccc3C2=O)n1 do in these assays?
LASV entry inh: 2%; Marburg entry inh: -3%; AmpC inh detg: 4%; AmpC no deterg: 7.1µM*; AMA1-RON2 inh: 2%

How did CC1CCc2nc3sc4c(c3c(N)c2C1)CCCC4 (configuration not stated) do in these assays?
LASV entry inh: -7%; Marburg entry inh: inconclusive; AmpC inh detg: 5%; AmpC no deterg: -38%; AMA1-RON2 inh: -7%

How did Cc1ccc(C2CC(=O)N(Cc3ccccc3F)c3c2c(C)nn3-c2nc(C)cc(C)n2)cc1 (configuration not stated) do in these assays?
LASV entry inh: -17%[46.1 µM]; Marburg entry inh: -5%[46.1 µM]; AmpC inh detg: 22%

What do the screens show for `O=C(Oc1c(CN2CCOCC2)cc(Cl)c2cccnc12)c1ccccc1Cl`?
LASV entry inh: inconclusive; Marburg entry inh: inconclusive; AmpC inh detg: 5%; AmpC no deterg: 13%; AMA1-RON2 inh: -40%

What do the screens show for `CCOc1ccc(NC(=O)Cn2c(=O)n(Cc3ccccc3)c(=O)c3sc4ccccc4c32)cc1`?
LASV entry inh: 0%[46.1 µM]; Marburg entry inh: inconclusive; AmpC inh detg: 8%

How did Cc1cc(C)c(NS(=O)(=O)c2cccc3cccnc23)c(C)c1 do in these assays?
LASV entry inh: -1%; Marburg entry inh: -22%[46.1 µM]; AmpC inh detg: 0%; AmpC no deterg: -21%; AMA1-RON2 inh: -24%

Results for c1ccc2c(-c3cncc4ccccc34)cncc2c1 ?
LASV entry inh: inconclusive; Marburg entry inh: 13µM*; AMA1-RON2 inh: -12%
